Results reported in the supplement of paper PMC13380429.

Test system: Vero E6 infected with SARS-CoV-2
Assay: inhibition of SARS-CoV-2 cytopathic effect; higher = more antiviral protection, active = above 15
Settings: 48 h

Measured: inhibition of SARS-CoV-2 cytopathic effect

C#C[C@]1(O)CC[C@H]2[C@@H]3CCC4=CC(=O)CC[C@@H]4[C@H]3CC[C@@]21C [Norethindrone (Norethisterone)]
inactive: 1 nM -1.49% | 8.33 nM -0.9% | 100 nM -1.69% | 833.33 nM 1.37% | 10000 nM 2.33%

O=C1Nc2cc(Cl)c(Cl)cc2N2CCNC[C@H]12
inactive: 1 nM -0.02% | 8.33 nM -0.54% | 100 nM 1.72% | 833.33 nM 0.92% | 10000 nM 1.67%

CC(C)(C)c1cc(/C=C(\C#N)C(N)=S)cc(C(C)(C)C)c1O [tyrphostin-AG-879]
inactive: 1 nM -1.49% | 8.33 nM -0.31% | 100 nM -1.98% | 833.33 nM 5.42% | 10000 nM 8.93%

Cc1c(-c2cnccn2)ssc1=S [oltipraz]
inactive: 1 nM 1.51% | 8.33 nM 4.72% | 100 nM 3.49% | 833.33 nM 5.97% | 10000 nM 0.75%

C[C@H](CS)C(=O)N1CCC[C@H]1C(=O)O [captopril]
inactive: 1 nM -1.79% | 8.33 nM 0.97% | 100 nM -2.39% | 833.33 nM -1.5% | 10000 nM -0.97%

N#Cc1ccc(NCCNCC(=O)N2CCC[C@H]2C#N)nc1
inactive: 1 nM 0.59% | 8.33 nM 2.4% | 100 nM -0.06% | 833.33 nM 3.35% | 10000 nM 2.5%

CC#CC(=O)N1CC[C@@H](n2c(=O)n(-c3ccc(Oc4ccccc4)cc3)c3c(N)ncnc32)C1
inactive: 1 nM -1.14% | 8.33 nM 2.19% | 100 nM 0.31% | 833.33 nM -8.09% | 10000 nM -0.82%

NC(=O)OCCCc1ccccc1 [phenprobamate]
inactive: 1 nM 0.89% | 8.33 nM 0.93% | 100 nM -0.42% | 833.33 nM -2.45% | 10000 nM -2.7%

N#C/C(=C\c1ccc(O)c(O)c1)C(=O)NCc1ccccc1
inactive: 1 nM 5.06% | 8.33 nM 3.47% | 100 nM 7.47% | 833.33 nM 0.08% | 10000 nM 5.05%

N.N.O=C([O-])C[O-].[Pt+2] [nedaplatin]
inactive: 1 nM -3.28% | 8.33 nM -2.76% | 100 nM -0.64% | 833.33 nM -1.21% | 10000 nM -2.85%

CCCN[C@H]1CCc2nc(N)sc2C1 [pramipexole]
inactive: 1 nM -2.43% | 8.33 nM -0.27% | 100 nM -3.37% | 833.33 nM -2.16% | 10000 nM -1.54%

O=c1ccc2cc(O[C@@H]3O[C@H](CO)[C@@H](O)[C@H](O)[C@H]3O)c(O)cc2o1 [esculin]
inactive: 1 nM -1.01% | 8.33 nM -0.49% | 100 nM -1.32% | 833.33 nM -1.49% | 10000 nM -0.95%

CCCOC(=O)c1ccccc1 [propyl-benzoate]
inactive: 1 nM 2.41% | 8.33 nM 0.41% | 100 nM -0.99% | 833.33 nM 0.39% | 10000 nM 2.1%

COC(=O)N[C@H](C(=O)N1CC2(CC2)C[C@H]1c1nc(-c2ccc3c(c2)C(F)(F)c2cc(-c4ccc5[nH]c([C@@H]6[C@H]7CC[C@H](C7)N6C(=O)[C@@H](NC(=O)OC)C(C)C)nc5c4)ccc2-3)c[nH]1)C(C)C [ledipasvir]
inactive: 1 nM -1% | 8.33 nM 1.14% | 100 nM -1.6% | 833.33 nM -5.39% | 10000 nM -5.41%

CC(C(=O)O)c1ccc(C(=O)c2cccs2)cc1 (stereo not given) [suprofen]
inactive: 1 nM 2.14% | 8.33 nM 0.24% | 100 nM -0.86% | 833.33 nM -2.28% | 10000 nM -2.92%

CO/N=C(\C(=O)N[C@@H]1C(=O)N2C(C(=O)O)=C(COC(N)=O)CS[C@H]12)c1ccco1
inactive: 1 nM -0.51% | 8.33 nM 1.54% | 100 nM 0.59% | 833.33 nM 0.24% | 10000 nM -0.24%

CCC(=O)NC1CCc2cccc(OC)c2C1 (stereo not given)
inactive: 1 nM 0.92% | 8.33 nM 1.4% | 100 nM 2.16% | 833.33 nM 7.57% | 10000 nM 4.57%

C/C=C1\[C@H]2C=C(C)C[C@]1(N)c1ccc(=O)[nH]c1C2 [(-)-Huperzine A]
inactive: 1 nM 0.37% | 8.33 nM 2.1% | 100 nM 0.96% | 833.33 nM -0.65% | 10000 nM -0.5%

NC(=O)Nc1cc(-c2cccc(F)c2)sc1C(=O)N[C@H]1CCCNC1
inactive: 1 nM -2.18% | 8.33 nM 0.53% | 100 nM -2.2% | 833.33 nM -4.24% | 10000 nM -19.5%

Cc1cn(-c2cc(NC(=O)c3ccc(C)c(Nc4nccc(-c5cccnc5)n4)c3)cc(C(F)(F)F)c2)cn1 [nilotinib]
inactive: 1 nM 3.96% | 8.33 nM 3.56% | 100 nM 3.11% | 833.33 nM 5.24% | 10000 nM 6.03%

Cc1cc2nc3c(=O)[nH]c(=O)nc-3n(C[C@H](O)[C@H](O)[C@H](O)CO)c2cc1C [riboflavin]
inactive: 1 nM -3.6% | 8.33 nM -1.59% | 100 nM -1.7% | 833.33 nM 0.03% | 10000 nM 0.32%

CCOC(=O)Nc1ccc2c(c1)N(C(=O)CN(C)C)c1ccccc1CC2 [tiracizine]
inactive: 1 nM 3.29% | 8.33 nM -0.87% | 100 nM -0.27% | 833.33 nM 1.89% | 10000 nM 0.68%

CCCCOC(=O)c1cc2c(cn1)[nH]c1ccccc12 [beta-CCB]
inactive: 1 nM -1.28% | 8.33 nM -1.62% | 100 nM -0.04% | 833.33 nM -2.91% | 10000 nM -5.4%

CC(C)NC(=O)COc1cccc(-c2nc(Nc3ccc4[nH]ncc4c3)c3ccccc3n2)c1
inactive: 1 nM -1.49% | 8.33 nM -1.42% | 100 nM 0.74% | 833.33 nM 1.37% | 10000 nM 1.49%

Cc1ncc(OC[C@@]2(c3cccc(F)c3)C[C@H]2C(=O)Nc2ccc(F)cn2)c(C)n1 [lemborexant]
inactive: 1 nM -1.6% | 8.33 nM -1.02% | 100 nM -1.75% | 833.33 nM -4.61% | 10000 nM -1.06%

COc1ccc(-c2csc(NC(=O)[C@H]3CCCCN3S(=O)(=O)c3ccc(C)cc3)n2)cc1
inactive: 1 nM 0.8% | 8.33 nM 2.33% | 100 nM 1.23% | 833.33 nM 2.63% | 10000 nM 1.27%

Cc1cn([C@H]2C[C@H](N=[N+]=[N-])[C@@H](CO)O2)c(=O)[nH]c1=O [zidovudine]
inactive: 1 nM 3.53% | 8.33 nM 3.15% | 100 nM 6.14% | 833.33 nM 2.68% | 10000 nM -0.41%

CCC(=O)c1ccc(OCC(O)CN2CCN(c3ccccc3)CC2)cc1 (stereo not given) [centpropazine]
inactive: 1 nM -4.09% | 8.33 nM -0.61% | 100 nM -2.65% | 833.33 nM -0.96% | 10000 nM -0.58%

N#C[C@@H]1C[C@@H]2C[C@@H]2N1C(=O)[C@@H](N)C12CC3CC(CC(O)(C3)C1)C2
inactive: 1 nM -1.01% | 8.33 nM -0.66% | 100 nM 0.62% | 833.33 nM 0.34% | 10000 nM 2.08%

CCNC(=O)C[C@@H]1N=C(c2ccc(Cl)cc2)c2cc(OC)ccc2-n2c(C)nnc21
inactive: 1 nM -1.97% | 8.33 nM -1.13% | 100 nM 0.74% | 833.33 nM -0.08% | 10000 nM -9.5%

COCc1c(-c2ccc(NC(=O)Nc3cc(C(F)(F)F)ccc3F)c(F)c2)c2c(N)ncnn2c1CN1CCOCC1
inactive: 1 nM -1.56% | 8.33 nM -1.94% | 100 nM -2.74% | 833.33 nM -0.39% | 10000 nM -0.16%

Fc1ccc2nc(CCC#Cc3ccccn3)cn2c1 [dipraglurant]
inactive: 1 nM 0.01% | 8.33 nM 0.17% | 100 nM 0.87% | 833.33 nM 1.2% | 10000 nM 2.02%

CCN1/C(=C/C(C)=O)Sc2ccc(OC)cc21
inactive: 1 nM 1.8% | 8.33 nM 1.75% | 100 nM -2.1% | 833.33 nM 0.11% | 10000 nM 0.79%

O=C(CSc1nc2c(c(=O)n1-c1ccccc1)SCC2)Nc1ccc(-c2ccccc2)cn1
inactive: 1 nM 2.66% | 8.33 nM -2.46% | 100 nM 3.88% | 833.33 nM 1.2% | 10000 nM -2.73%

O=C1[C@@H]2[C@H]3CC[C@H](C3)[C@@H]2C(=O)N1CCCCN1CCN(c2ncccn2)CC1 [tandospirone]
inactive: 1 nM 2.41% | 8.33 nM 0.1% | 100 nM -0.17% | 833.33 nM 1.06% | 10000 nM 0.15%

Cc1cc(-c2cc(O)ccc2Cl)cc2nnc(Nc3ccc(OCCN4CCCC4)cc3)nc12
inactive: 1 nM -1.19% | 8.33 nM 1.04% | 100 nM 4.54% | 833.33 nM -1.25% | 10000 nM -21.4%

Cc1cc(CCCOc2c(C)cc(-c3noc(C(F)(F)F)n3)cc2C)on1 [pleconaril]
inactive: 1 nM 2.59% | 8.33 nM 0.33% | 100 nM -1.07% | 833.33 nM 0.02% | 10000 nM -1.34%

Nc1c(CC(=O)O)cccc1C(=O)c1ccc(Br)cc1 [bromfenac]
inactive: 1 nM -1.88% | 8.33 nM 0.84% | 100 nM -0.8% | 833.33 nM -0.93% | 10000 nM -0.48%

CCCc1nc(C(C)(C)O)c(C(=O)O)n1Cc1ccc(-c2ccccc2-c2nnn[nH]2)cc1 [olmesartan]
inactive: 1 nM 1.89% | 8.33 nM -1.22% | 100 nM 1.17% | 833.33 nM 0.82% | 10000 nM -0.94%

CC(C)(C=O)Cc1cc(C(C)(C)C)c(O)c(C(C)(C)C)c1
inactive: 1 nM 3.54% | 8.33 nM 2.95% | 100 nM 2.75% | 833.33 nM 2.01% | 10000 nM 1.01%
